Values joined by “and” are separate entries in the source; they are usually repeats but may differ in a detail not shown here. Identical values can stand only once. Among all 5,500 compounds or so, about 2,000 (36%) were called active. Roughly 18% stayed inconclusive and do not appear here. No stated cut-off is given here; in the data, active means normalized growth mostly below about 0.91 (no sharp cut-off); inconclusive means no clear call, values can overlap the other calls; inactive means mostly above about 0.92. The list shows a part of the results.
Test: chemical genetic growth profiling, strain panel (AID 1159580);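 further: tested at 20 µM; growth read once vehicle control cultures reached saturation at 30 °C; 1 = growth at the plate median or of vehicle wells; lower values mean less growth of the strain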
Conditions: S. cerevisiae deletion strains, growth OD

Measured: normalized growth

COC(=O)C[C@H]1C(C)(C)[C@@H](O)[C@@H]2CC3=C4C=C(OC)O[C@@H](c5ccoc5)[C@]4(C)CCC3[C@@]1(C)C2=O (some centres not stated)
inactive: locus YAL021C, strain ccr4, hits give low values 0.996 | locus YAL026C, strain drs2, hits give low values 0.99 | locus YAL030W, strain snc1, hits give low values 1 | locus YBL061C, strain skt5, hits give low values 1.01 | locus YBR009C, strain hhf1, hits give low values 1.01 | locus YBR021W, strain FUR4, hits give low values 1.01 | locus YBR023C, strain chs3, hits give low values 0.997 | locus YBR171W, strain sec66, hits give low values 0.999 | locus YBR229C, strain ROT2, hits give low values 1 | locus YBR231C, strain swc5, hits give low values 1 | locus YBR279W, strain paf1, hits give low values 0.999 | locus YCL011C, strain gbp2, hits give low values 1.01 | locus YCL016C, strain dcc1, hits give low values 0.999 | locus YCL029C, strain bik1, hits give low values 0.978 | locus YCL061C, strain MRC1, hits give low values 1.01 | locus YCL069W, strain vba3, hits give low values 0.983 | locus YCR088W, strain abp1, hits give low values 0.99 | locus YDL005C, strain med2, hits give low values 0.989 | locus YDL035C, strain GPR1, hits give low values 1.01 | locus YDL040C, strain nat1, hits give low values 0.998 | locus YDL074C, strain BRE1, hits give low values 1.02 | locus YDL101C, strain DUN1, hits give low values 1 | locus YDL134C, strain PPH21, hits give low values 1.01 | locus YDL185W, strain tfp1, hits give low values 0.982 | locus YDL192W, strain arf1, hits give low values 0.991 | locus YDR001C, strain nth1, hits give low values 0.992 | locus YDR069C, strain doa4, hits give low values 0.998 | locus YDR101C, strain arx1, hits give low values 1 | locus YDR137W, strain rgp1, hits give low values 1.01 | locus YDR159W, strain sac3, hits give low values 0.998 | locus YDR162C, strain NBP2, hits give low values 0.987 | locus YDR195W, strain ref2 0.962 | locus YDR297W, strain sur2, hits give low values 0.994 | locus YDR318W, strain mcm21, hits give low values 0.995 | locus YDR334W, strain swr1, hits give low values 0.978 | locus YDR335W, strain msn5, hits give low values 0.994 | locus YDR388W, hits give low values 0.985 | locus YDR392W, strain spt3, hits give low values 0.992 | locus YDR502C, strain sam2, hits give low values 0.982 | locus YEL003W, strain gim4, hits give low values 0.994 | locus YEL037C, strain rad23, hits give low values 0.988 | locus YEL061C, strain CIN8 (second series), hits give low values 0.982 | locus YEL061C, strain CIN8, hits give low values 1 | locus YER015W, strain faa2, hits give low values 1 | locus YER016W, strain bim1, hits give low values 1.01 | locus YER110C, hits give low values 0.979 | locus YER111C, strain swi4, hits give low values 1 | locus YER155C, strain BEM2 (second series), hits give low values 1.02 | locus YER155C, strain BEM2, hits give low values 1 | locus YER167W, strain BCK2, hits give low values 1.02 | locus YFR010W, strain ubp6, hits give low values 0.982 | locus YGL078C, strain dbp3, hits give low values 0.984 | locus YGL086W, strain mad1, hits give low values 0.991 | locus YGL167C, strain pmr1, hits give low values 1.01 | locus YGL173C, strain kem1, hits give low values 1 | locus YGL227W, strain vid30, hits give low values 0.983 | locus YGL240W, strain doc1, hits give low values 1.02 | locus YGL248W, strain PDE1, hits give low values 0.999 | locus YGL253W, strain hxk2, hits give low values 0.993 | locus YGR078C, strain PAC10, hits give low values 1 | locus YGR135W, strain pre9, hits give low values 0.976 | locus YGR252W, strain gcn5, hits give low values 0.994 | locus YHR013C, strain ard1, hits give low values 1.01 | locus YHR027C, strain rpn1, hits give low values 0.994 | locus YHR030C, strain SLT2, hits give low values 0.96 | locus YHR079C, strain IRE1 (second series), hits give low values 0.992 | locus YHR079C, strain IRE1, hits give low values 0.968 | locus YHR094C, strain hxt1, hits give low values 0.987 | locus YHR129C, strain ARP1, hits give low values 1 | locus YHR142W, strain chs7, hits give low values 0.977 | locus YHR200W, strain rpn10, hits give low values 0.988 | locus YIL066C, strain RNR3, hits give low values 1.02 | locus YIL073C, strain SPO22, hits give low values 0.981 | locus YIL125W, strain kgd1, hits give low values 0.991 | locus YIR030C, strain dcg1, hits give low values 0.992 | locus YJL092W, strain hpr5, hits give low values 0.993 | locus YJL095W, strain BCK1 (second series), hits give low values 1 | locus YJL095W, strain BCK1, hits give low values 0.996 and 0.97 | locus YJL115W, strain asf1, hits give low values 0.985 | locus YJL129C, strain trk1, hits give low values 0.97 | locus YJL134W, strain LCB3, hits give low values 1.01 | locus YJL154C, strain vps35, hits give low values 0.978 | locus YJL164C, strain tpk1, hits give low values 0.997 | locus YJL166W, strain qcr8, hits give low values 0.995 | locus YJL168C, strain set2, hits give low values 0.983 | locus YJL187C, strain SWE1 (second series), hits give low values 1.01 | locus YJR043C, strain POL32, hits give low values 1.04 | locus YJR066W, strain TOR1, hits give low values 0.92 | locus YKL009W, strain mrt4, hits give low values 0.986 | locus YKL068W, hits give low values 0.996 | locus YKL085W, strain MDH1 (second series), hits give low values 0.975 | locus YKL085W, strain MDH1, hits give low values 0.975 | locus YKL160W, strain elf1, hits give low values 1.01 | locus YKL190W, strain CNB1, hits give low values 1 | locus YKR001C, strain vps1, hits give low values 0.992 | locus YKR026C, strain gcn3, hits give low values 0.972 | locus YKR091W, strain srl3, hits give low values 1 | locus YLL001W, strain dnm1, hits give low values 1 | locus YLL026W, hits give low values 1.01 | locus YLL041C, strain sdh2, hits give low values 1.02 | locus YLR027C, strain aat2, hits give low values 1 | locus YLR039C, strain RIC1, hits give low values 0.935 | locus YLR058C, strain SHM2, hits give low values 1.01 | locus YLR102C, strain apc9, hits give low values 0.987 | locus YLR113W, strain HOG1, hits give low values 0.998 | locus YLR221C, strain rsa3, hits give low values 0.998 | locus YLR258W, strain gsy2, hits give low values 0.993 | locus YLR262C, strain YPT6 (second series), hits give low values 0.959 | locus YLR262C, strain YPT6, hits give low values 0.857 | locus YLR268W, strain sec22, hits give low values 0.997 | locus YLR320W, strain mms22, hits give low values 1 | locus YLR342W, strain FKS1 (second series), hits give low values 1.02 | locus YLR342W, strain FKS1, hits give low values 0.999 | locus YLR357W, strain rsc2, hits give low values 1.01 | locus YLR370C, strain arc18, hits give low values 0.993 | locus YLR371W, strain rom2, hits give low values 0.983 | locus YLR384C, strain iki3, hits give low values 1 | locus YLR418C, strain cdc73, hits give low values 0.962 | locus YML016C, strain PPZ1, hits give low values 1.01 | locus YML032C, strain rad52, hits give low values 1 | locus YML120C, strain ndi1, hits give low values 0.998 | locus YML124C, strain tub3, hits give low values 0.992 | locus YMR058W, strain fet3, hits give low values 1 | locus YMR078C, strain ctf18, hits give low values 0.987 | locus YMR125W, strain sto1, hits give low values 0.993 | locus YMR129W, hits give low values 0.997 | locus YMR205C, strain PFK2, hits give low values 1.02 | locus YMR223W, strain ubp8, hits give low values 0.976 | locus YMR231W, strain pep5, hits give low values 0.997 | locus YMR307W, strain GAS1, hits give low values 1 | locus YNL067W, strain RPL9B, hits give low values 0.997 | locus YNL071W, strain lat1, hits give low values 0.978 | locus YNL183C, strain NPR1, hits give low values 0.938 | locus YNL209W, strain ssb2, hits give low values 0.985 | locus YNL233W, strain BNI4, hits give low values 1.01 | locus YNL248C, strain rpa49, hits give low values 0.97 | locus YNL250W, strain rad50, hits give low values 0.981 | locus YNL271C, strain bni1, hits give low values 0.985 | locus YNL298W, strain CLA4, hits give low values 0.984 | locus YNL307C, strain MCK1, hits give low values 0.98 | locus YNL322C, strain KRE1 (second series), hits give low values 1.01 | locus YNR049C, strain mso1, hits give low values 1 | locus YNR052C, strain pop2, hits give low values 0.979 | locus YOL006C, strain TOP1, hits give low values 1.03 | locus YOL012C, strain htz1 1.17 | locus YOL147C, strain pex11, hits give low values 0.986 | locus YOR001W, strain rrp6, hits give low values 0.989 | locus YOR061W, strain CKA2, hits give low values 1 | locus YOR069W, strain VPS5, hits give low values 1 | locus YOR070C, strain gyp1, hits give low values 0.987 | locus YOR080W, strain dia2, hits give low values 0.992 | locus YOR083W, strain WHI5, hits give low values 1.01 | locus YOR106W, strain vam3, hits give low values 0.98 | locus YOR136W, strain idh2, hits give low values 0.991 | locus YOR144C, strain elg1, hits give low values 0.992 | locus YOR184W, strain ser1, hits give low values 0.994 | locus YOR231W, strain MKK1, hits give low values 0.98 | locus YOR265W, strain rbl2, hits give low values 0.993 | locus YOR270C, strain vph1, hits give low values 0.86 | locus YOR290C, strain snf2, hits give low values 1.03 | locus YOR316C, strain cot1, hits give low values 0.981 | locus YPL051W, strain arl3, hits give low values 1.02 | locus YPL055C, strain LGE1, hits give low values 1.03 | locus YPL078C, strain atp4, hits give low values 0.985 | locus YPL106C, strain sse1, hits give low values 1.02 | locus YPL240C, strain hsp82, hits give low values 0.991 | locus YPL256C, strain CLN2, hits give low values 0.955 | locus YPR119W, strain clb2, hits give low values 0.982 | locus YPR141C, strain kar3, hits give low values 0.98 | locus YPR163C, strain tif3, hits give low values 0.981 | locus YPR167C, strain met16, hits give low values 0.983 | strain wtn01, hits give low values 1

Reference: PubChem BioAssay AID1159580 (chemical genetic matrix, 2015)
